The text below walks through data of PubChem BioAssay (EPA / NIEHS).

Several values for one entry are separate records, joined by “and”; a condition that tells them apart may be missing. Identical values can stand only once. Activity calls are given as the source filed them. How the source made its calls: active means hit-call score of the fitted dose curve at least 0.9, where 1 is the maximum; inactive means score below 0.9.

Read-out in this assay: Monokine induced gamma interferon (MIG), CXCL9 (gene 4283)
The experiment in a line: BSK_SAg_MIG: BioMAP Diversity Plus: SAg Assay for Monokine induced gamma interferon (MIG) Biomarker Activity (AID 2283092). The following applies: primary human HUVEC with PBMC; actives raise or lower the signal. As to the method:
BSK_SAg is a cell-based, multiplexed-readout assay that uses umbilical vein endothelium and peripheral blood mononuclear cells, a human vascular primary cell co-culture, with measurements taken at 24 hours after chemical dosing in a 96-well plate.BSK_SAg_MIG is an assay component measured in the BSK_SAg assay. It measures MIG antibody related to regulation of gene expression using ELISA technology.Data from the assay component BSK_SAg_MIG was analyzed into 1 assay endpoint. This assay endpoint, BSK_SAg_MIG, was analyzed with bidirectional fitting relative to DMSO as the negative control and baseline of activity. Using a type of binding reporter, gain or loss-of-signal activity can be used to understand changes in the signaling as they relate to the gene CXCL9. Furthermore, this assay endpoint can be referred to as a primary readout, because this assay has produced multiple assay endpoints where this one serves a signaling function. To generalize the intended target to other relatable targets, this assay endpoint is annotated to the cytokine intended target family, where the subfamily is chemotactic factor.
The levels of cell surface (or secreted, indicated by the prefix "s") biomarker endpoints were measured by ELISA. Overt cytotoxicity to cells in confluent adherent cultures (all systems other than the BT system) was assessed by measuring total protein levels using sulforhodamine B (SRB) staining in parallel cultures at the time of biomarker measurements, indicated as SRB endpoints. For proliferation assays for adherent cell types, individual cell types are cultured at sub-confluence and relative cell numbers quantified by SRB staining at time points optimized for each system (48 h: 3C and CASM3C systems; 72 h: BT and HDF3CGF systems; 96 h: SAg system). SRB was performed by staining cells with 0.1% SRB after fixation with 10% TCA and reading wells at 560 nm.Viability and proliferation of PBMC (T cells) was quantified by Alamar Blue reduction for the SAg and BT systems. For PBMC viability (referred to as PBMC Cytotoxicity within the assay endpoint names), cells were plated (75,000/well in a 96-well plate) and then chemical samples added for 1 h before addition of activators, SEB and TSST-1 (20 ng/mL final concentration each). Cells were incubated for 90 h. Then, Alamar Blue (20 uL/well) (Invitrogen, Cat DAL1100) was added for 6 h, and the plates were read with a fluorescence microplate reader at 546/580 nm (excitation/emission). For PBMC proliferation, cells were plated and activated as above but incubated for only 16 h prior to addition of Alamar Blue. Plates were read after 6 h.
For the compound `O=C(NCc1ncc(C(F)(F)F)cc1Cl)c1c(Cl)cccc1Cl`, the outcome was inactive.

Turning to `Cc1[nH]nc2c1N=C(c1ccccc1Cl)c1cc([N+](=O)[O-])ccc1N2`, the half-maximal activity concentration (AC50) was 8.28 µM (active).

Consider `O=C(O)C(F)(F)OC(F)(F)C(F)(F)OC(F)(F)C(F)(F)OC(F)(F)C(F)(F)C(F)(F)C(F)(F)F`, for which the AC50 was 49.2 µM (active) and 53.4 µM (active). With `O=C(NO)c1ccccc1`, the outcome was inactive.

Take `O=C1OC2(c3ccccc31)c1cc(I)c(O)c(I)c1Oc1c2cc(I)c(O)c1I`: the result was inactive. `O=C(O)CCC(F)(F)C(F)(F)C(F)(F)C(F)(F)C(F)(F)C(F)(F)F`: the result was inactive. On the same count and under the same terms, under `O=C(c1ccccc1)c1ccccc1` stands “inactive”.

For the compound `CC(C)(C)c1ccc(O)c(O)c1`, the AC50 is 34.8 µM (active).

`Oc1ccc(Cc2ccccc2O)cc1`: the result was inactive. On the same count and under the same terms, under `Cc1cccc2c1ccc1ccccc12` stands “inactive”; under `C[C@]12CC[C@@H]3c4ccc(O)cc4CC[C@H]3[C@@H]1C[C@@H](O)[C@@H]2O`, “inactive”. Still for that read-out and setting: as for `O=C(O)CCC(F)(F)C(F)(F)C(F)(F)C(F)(F)C(F)(F)F`, the entry is “inactive”.

On to `Cc1ccc(C(=O)c2ccccc2)cc1`, for which the outcome was inactive. Same read-out and setting: under `OCC(F)(F)C(F)(F)C(F)(F)C(F)(F)C(F)(F)C(F)(F)C(F)(F)C(F)(F)C(F)(F)C(F)(F)C(F)(F)F` stands “inactive”; under `O=S(=O)(O)C(F)(F)C(F)(F)C(F)(F)C(F)(F)C(F)(F)C(F)(F)C(F)(F)C(F)(F)C(F)(F)C(F)(F)F`, “inactive”; under `O=P(O)(O)CCC(F)(F)C(F)(F)C(F)(F)C(F)(F)C(F)(F)C(F)(F)F`, “inactive”. On to `CCCCCc1ccc(O)cc1`, for which the concentration at half-maximal activity (AC50) is 36.7 µM (active). `CN(C)CCOC(c1ccccc1)c1ccccc1`: the result was inactive. The same measure, in the same setting: as for `CCCCCCCCCCCC`, the entry is “inactive”. On to `Oc1c(Cl)cc(Cl)cc1Sc1cc(Cl)cc(Cl)c1O`, for which the AC50 is 12.4 µM (active) and 12 µM (active). Same read-out and setting: as for `CCCCc1oc2ccccc2c1C(=O)c1cc(I)c(OCCN(CC)CC)c(I)c1`, the figure is 22.9 µM (active). As to `N=C(N)c1ccc(OCCCCCOc2ccc(C(=N)N)cc2)cc1`, the result was inactive. Same read-out and setting: under `CCCCCCCCCCCCOS(=O)(=O)O` stands “inactive”; under `COc1cccc(O)c1`, “inactive”; under `CCCCCCCCCCCCCCC`, “inactive”. The same measure, in the same setting: under `CC1=NN(c2ccccc2)C(=O)C1` stands “inactive”.

Regarding `CCCCC(CC)C(=O)O` (stereo not given), the result was inactive.

On to `CN(CCO)S(=O)(=O)C(F)(F)C(F)(F)C(F)(F)C(F)(F)C(F)(F)C(F)(F)C(F)(F)C(F)(F)F`, for which the outcome was inactive. The same measure, in the same setting: under `CN(Cc1cnc2nc(N)nc(N)c2n1)c1ccc(C(=O)N[C@@H](CCC(=O)O)C(=O)O)cc1` stands “inactive”. Regarding `OCCN1CN(CCO)CN(CCO)C1`, the concentration at half-maximal activity (AC50) was 33.1 µM (active). For `OCC(CO)(CBr)CBr`, the result was inactive. The same measure, in the same setting: as for `CCOC(=O)CN[C@@H](C(=O)N1CC[C@H]1C(=O)NCc1ccc(/C(N)=N/O)cc1)C1CCCCC1`, the entry is “inactive”; as for `CS(=O)(=O)c1ccc([C@@H](CC2CCCC2)C(=O)Nc2cnccn2)cc1Cl`, “inactive”; as for `Oc1cc2ccccc2cc1O`, “inactive”.

`COc1cc(OC)nc(NC(=O)NS(=O)(=O)Nc2ccccc2C(=O)N(C)C)n1`: the result was inactive. Still for that read-out and setting: under `O=C1c2ccc(O)c(O)c2C(=O)c2c(O)ccc(O)c21` stands “inactive”. For the compound `CCCCCCCCCCCCCCCCCC[N+](C)(C)Cc1ccccc1`, the AC50 was 3.19 µM (active).

Regarding `C=CC(=O)OCCC(F)(F)C(F)(F)C(F)(F)C(F)(F)C(F)(F)C(F)(F)C(F)(F)C(F)(F)F`, the outcome was inactive. Same read-out and setting: as for `CCCCC(CC)C(=O)OCCOCCOCCOCCOC(=O)C(CC)CCCC` (stereo not given), the entry is “inactive”.

With `CCCCC=O`, the outcome was inactive.
